Assay results as given in article PMC12431657, “Discovery and mechanistic insights of dibenzoylmethane as a broad spectrum inhibitor of coronavirus” (PLOS Pathogens, 2025).
Counter-ions that a name gives are not always drawn. Like-named read-outs stand apart in the source and are kept apart here. About 95 (3%) of roughly 3,300 compounds showed an effect of 50% or more. The full list was thinned out, with strong results kept by preference.

Tested on: HCoV-229E
Design: species or system Huh-7; HTS, protection from HCoV-229E induced cell death, luminescent cell viability (CellCounting-Lite 2.0), inhibition rate
Conditions: 24 h post infection, 1 h compound pre-incubation, 10 µM, inhibitor

SMILES	229E Inhibition rate (229E Inhibition rate, 24 h)	229E Inhibition rate
C=C1CC[C@H]2O[C@]2(C)CC[C@@H]2[C@@H]1CC2(C)C [Caryophyllene oxide]		16.3%
CC(C)(O)CCc1c(O)cc(O)c2c(=O)c(O)c(-c3ccc(O)cc3)oc12 [Noricaritin]		14.9%
CC1(C)C=Cc2c(ccc3c2OC[C@@H](c2ccc(O)cc2O)C3)O1 [Glabridin]		54.3%
O=C(O)[C@H]1O[C@@H](Oc2cc(O)c3c(=O)cc(-c4ccc(O)c(O)c4)oc3c2)[C@H](O)[C@@H](O)[C@@H]1O [Luteolin 7-O-glucuronide]		11.2%
Cc1cc(O[C@@H]2O[C@H](CO)[C@@H](O)[C@H](O)[C@H]2O)c2c(c1)C(=O)c1cccc(O)c1C2=O [Chrysophanein]		51.1%
N[C@@H](CCC(=O)O)C(=O)O [L-Glutamic acid (monosodium salt)]	12%	
c1c2c(cc3c1OCO3)-c1cc3ccc4c(c3c[n+]1CC2)OCO4 [Coptisine (chloride)]	32%	
COc1cc(O)c(CC=C(C)C)c2c1C(=O)CC(c1ccc(O)cc1)O2 (stereo not drawn) [Isoxanthohumol]		23.6%
O=C(/C=C/c1ccc(O)c(O)c1)O[C@@H](C(=O)O)[C@@H](OC(=O)/C=C/c1ccc(O)c(O)c1)C(=O)O [Chicoric acid]	8%	
O=C(O)c1ccc(O)c(O)c1O [2,3,4-Trihydroxybenzoic acid]		18%
CC1=CC(=O)[C@@H]2C[C@H]1C2(C)C [Verbenone]		0%
O=C(/C=C/c1ccc(O[C@@H]2O[C@H](CO)[C@@H](O)[C@H](O)[C@H]2O)cc1)c1ccc(O)cc1O [Isoliquiritin]		27.7%
CC(C)C(O)C(=O)O (stereo not drawn) [2-Hydroxy-3-methylbutanoic acid]		20.4%
O=c1c(O[C@@H]2OC[C@@H](O)[C@H](O)[C@H]2O)c(-c2ccc(O)c(O)c2)oc2cc(O)cc(O)c12 [Reynoutrin]		19.1%
COc1cc(-c2[o+]c3cc(O)cc(O)c3cc2O)cc(O)c1O [Petunidin (chloride)]		13.2%
CCCCC[C@H](O)CC(=O)CCc1ccc(O)c(OC)c1 [[6]-Gingerol]		52.8%
CC(=O)O[C@H]1[C@H]2[C@H]([C@@H]3[C@H]4OC(=O)[C@@](C)(O)[C@@]5(C)C(=O)C[C@@H](C)[C@@H]([C@@H]45)[C@@]3(C)[C@H]1OC(C)=O)[C@@H](OC(C)=O)C(=O)[C@H]1C[C@@H]3O[C@@H]3[C@H](OC(C)=O)[C@]21C [Taccalonolide C]		10.3%
C[C@H](O)[C@H](O)C1=Nc2c(nc(N)[nH]c2=O)NC1 [7,8-Dihydro-L-biopterin]		24.5%
COc1ccc(-c2oc3c(CC=C(C)C)c(O)cc(O)c3c(=O)c2O)cc1 [Icaritin]		8.6%
CC(C)=CCc1c2ccoc2c(O)c2oc(=O)ccc12 [Alloimperatorin]		0%
O=c1cc(-c2ccccc2)c2cc(O)c(O)cc2o1 [Nordalbergin]		17.6%

SMILES	229E Inhibition rate (229E Inhibition rate, 24 h)	229E Inhibition rate
Cc1cc(C(=O)O)ccc1O [4-Hydroxy-3-methylbenzoic acid]		61.9%
O=c1ccc2cc(O)ccc2o1 [6-Hydroxycoumarin]		10.6%
Cc1ncc(CO)c(C(=O)O)c1O [4-Pyridoxic acid]		22.7%
CN1CCC=C(C(=O)O)C1 [Arecaidine]	7.9%	
CC(C)(O)[C@@H]1CC[C@](C)([C@H]2[C@@H](O)C[C@@]3(C)[C@@H]4C[C@H](O)[C@H]5C(C)(C)[C@@H](O[C@@H]6OC[C@@H](O)[C@H](O)[C@H]6O[C@@H]6O[C@H](CO)[C@@H](O)[C@H](O)[C@H]6O)CC[C@@]56C[C@@]46CC[C@]23C)O1 [Astragaloside III]		10.8%
CCCCCC(C)C(=O)O (stereo not drawn) [2-Methylheptanoic acid]		47.5%
C=C(C)[C@H](CC=C(C)C)Cc1c(O)cc(O)c2c1O[C@H](c1ccccc1O)CC2=O [Kushenol A]		10.8%
COc1cc(O)c2c(=O)cc(-c3ccc(OC)c(-c4c(O)cc(O)c5c(=O)cc(-c6ccc(O)cc6)oc45)c3)oc2c1 [Ginkgetin]		64.4%
c1cc2c(cc1[C@H]1OC[C@@H]3[C@H]1CO[C@H]3c1ccc3c(c1)OCO3)OCO2 [(-)-Asarinin]		9.2%
CC(=O)c1ccc(O)c(O)c1 [3',4'-Dihydroxyacetophenone]		12.4%
CC1(C)[C@@H](O[C@H]2O[C@H](C(=O)O)[C@@H](O)[C@H](O)[C@H]2O[C@@H]2O[C@H](C(=O)O)[C@@H](O)[C@H](O)[C@H]2O)CC[C@]2(C)[C@H]3C(=O)C=C4[C@@H]5C[C@@](C)(C(=O)O)CC[C@]5(C)CC[C@@]4(C)[C@]3(C)CC[C@@H]12 [Diammonium Glycyrrhizinate]	0%	
COC(=O)c1ccc(OC)c(O)c1 [Methyl isovanillate]		12.8%
O=C(/C=C/c1ccc(O[C@@H]2O[C@H](CO)[C@@H](O)[C@H](O)[C@H]2O[C@@H]2OC[C@](O)(CO)[C@H]2O)cc1)c1ccc(O)cc1O [Isoliquiritin apioside]		63.8%
C=C(C)[C@@H]1CC[C@]2(C)CC[C@]3(C)[C@H](CC[C@@H]4[C@@]5(C)CCC(=O)C(C)(C)[C@@H]5CC[C@]43C)[C@@H]12 [Lupenone]		9.9%
C[C@H](O)C(=O)O [L-Lactic acid]		58.1%
O=c1ccc2ccc(O)cc2o1 [Umbelliferone]		54.3%
CCOC(=O)/C=C/c1ccccc1 [Ethyl cinnamate]		4%
C[C@@H]1CC[C@]2(C(=O)O[C@@H]3O[C@H](CO)[C@@H](O)[C@H](O)[C@H]3O)CC[C@]3(C)C(=CC[C@@H]4[C@@]5(C)CC[C@H](O)[C@@](C)(CO)[C@@H]5CC[C@]43C)[C@@H]2[C@]1(C)O [Pedunculoside]		10.8%
O=c1cc(-c2ccc(O)c(O)c2)oc2cc(O)cc(O)c12 [Luteolin]		0%
COc1cc(CNC(=O)CCCCCCCC(C)C)ccc1O [Homodihydrocapsaicin I]		33%
C/C=C(/C)C(=O)O[C@@H]1c2c(ccc3ccc(=O)oc23)OC(C)(C)[C@@H]1OC(=O)/C(C)=C\C [(-)-Anomalin]		51.7%

SMILES	229E Inhibition rate (229E Inhibition rate, 24 h)	229E Inhibition rate
Cc1cc(O)cc2c1O[C@](C)(CCC[C@H](C)CCC[C@H](C)CCCC(C)C)CC2 [Delta-Tocopherol]		8.2%
O=C(/C=C/c1ccc(O)c(O)c1)O[C@H]1[C@H](O)C[C@](O)(C(=O)O)C[C@H]1O [Cryptochlorogenic acid]		7.4%
Cc1ccc(C(=O)O)cc1C [3,4-Dimethylbenzoic acid]		23.9%
Oc1ccc(C2COc3cc(O)ccc3C2)cc1 (racemic) [(±)-Equol]		11%
Cc1cc(O)c2c(c1)C(=O)c1cccc(O[C@@H]3O[C@H](CO)[C@@H](O)[C@H](O)[C@H]3O)c1C2=O [Chrysophanol 8-O-glucoside]		8.4%
c1cc2c(cc1O[C@H]1OC[C@H]3[C@@H]1CO[C@@H]3c1ccc3c(c1)OCO3)OCO2 [Sesamolin]		62.2%
CSCCC(NC(C)=O)C(=O)O (racemic) [N-Acetyl-DL-methionine]		32.7%
Cc1ncc(C[n+]2csc(CCOP(=O)(O)O)c2C)c(N)n1 [Thiamine monophosphate (chloride) (dihydrate)]		12.1%
CC(=O)OCCC(C)CCC=C(C)C (stereo not drawn) [Citronellyl acetate]		16.2%
O=C(O)C1CSSC1 [Asparagusic acid]		15.6%
C[C@H](CCC(=O)O)[C@H]1CC[C@H]2[C@@H]3C(=O)C[C@@H]4C[C@H](O)CC[C@]4(C)[C@H]3CC[C@]12C [7-Ketolithocholic acid]		20.5%
COc1cc(-c2coc3cc4c(c(O)c3c2=O)OCO4)cc(O)c1OC [Dichotomitin]		53.3%
CC(C)C[C@H](NC(=O)CN)C(=O)O [Glycyl-L-leucine]		13.8%
COc1ccc(-c2oc3c(CCC(C)(C)O)c(O)cc(O)c3c(=O)c2O)cc1 [Wushanicaritin]		51.4%
C/C=C(/C)C(=O)O[C@@H]1[C@H](OC(=O)CC(C)C)c2c(ccc3ccc(=O)oc23)OC1(C)C [Praeruptorin C]		32.9%
COc1ccc2c3c1O[C@H]1C[C@@H](O)CC[C@]31CCN(C)C2 [Lycoramine]		33.8%
C=C(C)[C@H](CC=C(C)C)Cc1c(O)cc(OC)c2c1O[C@H](c1ccc(O)cc1O)[C@@H](O)C2=O [Kushenol I]		6.5%
CC(=O)c1ccc(O)c(C)c1 [4'-Hydroxy-3'-methylacetophenone]		11.7%
COc1ccc(-c2cc(=O)c3c(O)cc(O)cc3o2)cc1-c1c(O)cc(O)c2c(=O)cc(-c3ccc(O)cc3)oc12 [Bilobetin]		22.4%
C=C1C[C@@]23CC[C@H]4[C@@](C)(CCC[C@@]4(C)C(=O)O)[C@@H]2CC[C@@H]1C3 [Kaurenoic acid]		8.8%
C/C=C(/C)C(=O)O[C@@H]1c2c(ccc3ccc(=O)oc23)OC(C)(C)[C@@H]1OC(C)=O [Pteryxin]		4.8%
